From publication PMC13494018

B1: design_619_5728adc2-0aea-404f-92dd-a4575c53f550_189_dldesign_0_cycle1_af2pred (protein)
chain: DPATVRGLAAMAALALQAGVTGGPEVGAANLRNVAKLAAARGTPEAAEIAKKAEEAAKEADNPEKVKEYQAYFEEIAKA
B2: design_618_d4ffd631-0ea2-432e-ba0f-bd3d6297b2a0_800_dldesign_0_cycle1_af2pred (protein)
chain: MSEAAKEVAELAEYVSKQAKEAGNEEAAKLAKEGAELAKEGAKDPSTAGEKIAEALKLYIQASQQLVAYQQA
B3: design_618_d4ffd631-0ea2-432e-ba0f-bd3d6297b2a0_955_dldesign_0_cycle1_af2pred (protein)
chain: AAASEIMAKFAAGVAKNVAAVLKEDPEKGIEVGKKLAEIILAADPQAGAKLAQAFAEYVKKYAPLIPADKKAAAEAYFNALAEKGA
B4: design_618_d4ffd631-0ea2-432e-ba0f-bd3d6297b2a0_848_dldesign_0_cycle1_af2pred (protein)
chain: MERAISLGKAAAVAGIAGSTAALKNIVKTIAKLSPEEAKKAAEVAAKEIIKAPNAKEMLKAAADAAKEVGTESGKAAAEVFEKAAKKA
B5: design_618_d4ffd631-0ea2-432e-ba0f-bd3d6297b2a0_941_dldesign_0_cycle1_af2pred (protein)
chain: SEEVKKALEEVEKLLDEAIKAAKAGDIGTAAVLLAKAAAIADKAHPEAGAVIRQGLAEAIAAAADPEKAAKVIEEAREKVKKILEA
B6: design_618_d4ffd631-0ea2-432e-ba0f-bd3d6297b2a0_2243_dldesign_0_cycle1_af2pred (protein)
chain: AAAAATALAKATAEALVRSAERGNAETARKLAEVAKGLAEGEAAAGDEEAAKAAAEAAKKIEAIAKEKAA
B7: design_618_d4ffd631-0ea2-432e-ba0f-bd3d6297b2a0_1565_dldesign_0_cycle1_af2pred (protein)
chain: MEEELKKIEEVKELGKKIGEELAKKILEYAKENASLPIEEILRKMVEMTREAVEKIYKLIPSELAEIGARIVWGAGSQAMIQGVRLIG
B8: design_618_d4ffd631-0ea2-432e-ba0f-bd3d6297b2a0_1624_dldesign_0_cycle1_af2pred (protein)
chain: MKAEVEALREQVSKAVNAATKAGSAAALKDGLASSQKLSEVMEEVGELVKKGNEATKKGEYEEALKYYQKAIEIATDAKAYFEKVAAA
B9: design_618_d4ffd631-0ea2-432e-ba0f-bd3d6297b2a0_1274_dldesign_0_cycle1_af2pred (protein)
chain: MSPEEAKAQAEELAKQAKENKAKALATVADPAKAGEHIVQIAKNAAALQRIAAEVPEVAAYAKAKAREASKYLAEASTAAAAA
B10: design_618_d4ffd631-0ea2-432e-ba0f-bd3d6297b2a0_1130_dldesign_0_cycle1_af2pred (protein)
chain: AEAVAKAALTSAKNLAEMAIRLAESGEKLEEAKKALEVAKAMAEQAEKLNPKYGKEAKAAVEKAEKKLKEAE
B11: design_619_5728adc2-0aea-404f-92dd-a4575c53f550_130_dldesign_0_cycle1_af2pred (protein)
chain: DELFARLEELARALVEEAAKRSPELADIILESYEEGKKIAEELGFGPVTAIAIAAALALRRDPEAGALLRQVFVEVARAAIEAQ
B12: design_618_d4ffd631-0ea2-432e-ba0f-bd3d6297b2a0_1320_dldesign_0_cycle1_af2pred (protein)
chain: AAAEAAAAAVRAATAAGVARVEALAAAAGDAEVAALARAEAARIREVGAVLEEIARATGPFGGEVGLKSVATVTANAEARIAEAA
B13: design_618_d4ffd631-0ea2-432e-ba0f-bd3d6297b2a0_776_dldesign_0_cycle1_af2pred (protein)
chain: GAEEELKKAEEMGEIAESIAKQAAKASGSKEAKELLKKAKELVKKAKENAKDKEKIKELLKELSRLAGQAAKQLIAALK
B14: design_619_5728adc2-0aea-404f-92dd-a4575c53f550_103_dldesign_0_cycle1_af2pred (protein)
chain: SEAERYAEAAKKLAQVAKDIAAAFPANPELKKEAEKAKKYAEKAEKLVKEGGSAEEVLKEYEKARAALARATKLAIAA
B15: design_618_d4ffd631-0ea2-432e-ba0f-bd3d6297b2a0_1628_dldesign_0_cycle1_af2pred (protein)
chain: AAQAQADQITKAAAEAAIKSAKAMVDINLESARKLAEVAADLGKAAPATAAEIKAAAKAVIEEADKKEAEKA
B16: design_618_d4ffd631-0ea2-432e-ba0f-bd3d6297b2a0_719_dldesign_0_cycle1_af2pred (protein)
chain: AAALAEVQEKALEAAKKASELAREARKAGDEEKAKKFEELMNTLMSAAGAAAQDLEAAKEKIDKAIKEIEELAKN
B17: design_618_d4ffd631-0ea2-432e-ba0f-bd3d6297b2a0_1745_dldesign_0_cycle1_af2pred (protein)
chain: SAARLAEQRARAAELRERAEEALKRAEQVEKKNPAAGAAVRALVRQALRQVELGLADPENAERYLDSARRNLEVAQGIIDATL
B18: design_619_5728adc2-0aea-404f-92dd-a4575c53f550_132_dldesign_0_cycle1_af2pred (protein)
chain: AEAAAALAAAMRAATDAAVAEAATGTGEGIAKALHVANLARAAAEANPETAAEHRAYAERALAAAKAAQAAAIAAA
B19: design_618_d4ffd631-0ea2-432e-ba0f-bd3d6297b2a0_2235_dldesign_0_cycle1_af2pred (protein)
chain: EEDEKILESAKKMKEVAKDLAEYAKTSTAEVAKIAANSAEALARILKETAKESKKKEEIEKLAKEAEEYAKEAKETAKKK
B20: design_618_d4ffd631-0ea2-432e-ba0f-bd3d6297b2a0_2266_dldesign_0_cycle1_af2pred (protein)
chain: SADVELGKEKGKELAEKIKEAAKKGLKAGDPEAAGKEMNKIVQEAIKFAATLSPEAASVLLSIVIETAKEESAKLKAA
B21: design_618_d4ffd631-0ea2-432e-ba0f-bd3d6297b2a0_442_dldesign_0_cycle1_af2pred (protein)
chain: AAATRATADAALAELERVGEVAVTVAKSALEAGFSKETALKIGTSLVENVVTGATAAVADDPAAQARIRAAGERIKEEIRKAL
B22: design_618_d4ffd631-0ea2-432e-ba0f-bd3d6297b2a0_1177_dldesign_0_cycle1_af2pred (protein)
chain: AQATLASAQALTNAAETALKTSPEYAPLALQLAQQGIELAKQAAKEGAKEDPATAKEAKEVQKKAEEVAKQAQKILA
B23: design_618_d4ffd631-0ea2-432e-ba0f-bd3d6297b2a0_729_dldesign_0_cycle1_af2pred (protein)
chain: AKEEVVEQAKQVAEAALALAKQVSPEWEKKAKEALELVEKAKEGNLEEAQKVAGEVMRIAAEVLAAYTAKQA
B24: design_618_d4ffd631-0ea2-432e-ba0f-bd3d6297b2a0_931_dldesign_0_cycle1_af2pred (protein)
chain: AAAAEAALARAVAVLGRAFQQAVASPDLAEADALLDAGLAEALAITAADPEAAAAVRRLAAQMRAKVRELVS
B25: design_619_5728adc2-0aea-404f-92dd-a4575c53f550_149_dldesign_0_cycle1_af2pred (protein)
chain: SPAQEAARAEADRAAEAIAAFAKQIAAAASPELAKEVLAAAEKAAAALAAAKELPAEEARAATDAVWAAANRAAAAAMRQVLAQTT
B26: design_618_d4ffd631-0ea2-432e-ba0f-bd3d6297b2a0_2021_dldesign_0_cycle1_af2pred (protein)
chain: AALAAQGRAIARTMRIAVLNAATAAEAAAIADTFGTTLLNLADLASPEEQRAIVEATRAEAEEVAAENPEAGAAVAATAERLRAHVEA
B27: design_618_d4ffd631-0ea2-432e-ba0f-bd3d6297b2a0_2309_dldesign_0_cycle1_af2pred (protein)
chain: AGLEIANKALQLAAEATAALKAAAKGTAAEVEALAKKYLDEAKKLKEQATTPQAKAAANIAISAVTTAKKAALAAVA
B28: design_618_d4ffd631-0ea2-432e-ba0f-bd3d6297b2a0_1622_dldesign_0_cycle1_af2pred (protein)
chain: SKEEREKIYKEALKNLEKMGTLLLDLAAQGSAADVAAAKAAIEEAKKLIEEAKKANPEEAKKLAKEAHDILSKALAAVSKSVIA
B29: design_618_d4ffd631-0ea2-432e-ba0f-bd3d6297b2a0_2465_dldesign_0_cycle1_af2pred (protein)
chain: AAAAQAAAILAAAQQGINDTTALLEKYKDVATPETVALFNKALAYFSKAAALALRGTQPAEAAAALAKGQEEAKKGEELLKKEVE
B30: design_618_d4ffd631-0ea2-432e-ba0f-bd3d6297b2a0_2000_dldesign_0_cycle1_af2pred (protein)
chain: RAAAVEAALAYARAVAETDASLEAARAAFERAKALLPEAPEAAGTLAGAALVAGSNPALGERLFAAGAARAA
B31: design_619_5728adc2-0aea-404f-92dd-a4575c53f550_74_dldesign_0_cycle1_af2pred (protein)
chain: DLDAVIATGMLALGKANAALAAARAGTATAAELEAAAAEAEAAAALAAALAAQSSTMAWLAAQLKKAAAELRAAAAKLKA
B32: design_618_d4ffd631-0ea2-432e-ba0f-bd3d6297b2a0_1447_dldesign_0_cycle1_af2pred (protein)
chain: MQGHIDRLNRGAEAALAAAESGEITEEQARIIRNGAMIAYDAAEAYEKTTRAAELLQTTPEGREEGGKILRELAEKMLARAKELL
B33: design_619_5728adc2-0aea-404f-92dd-a4575c53f550_175_dldesign_0_cycle1_af2pred (protein)
chain: AAAQQQAIGNAAIRTADIAMATAKKLIKEDPAKGKEVAEQAVGILEGAAKAAPSTAATLLAEAKKVKEETEKAIKEA
B34: design_618_d4ffd631-0ea2-432e-ba0f-bd3d6297b2a0_472_dldesign_0_cycle1_af2pred (protein)
chain: MNEAQRIAAARGAARVAAAAAEKDPALGKAILAGAAATFADSPAALKALAATAREEAEKASPEAGAALKAAAAEVEAAAA
B35: design_618_d4ffd631-0ea2-432e-ba0f-bd3d6297b2a0_2173_dldesign_0_cycle1_af2pred (protein)
chain: SSAKEKAKKLAEEAKKIADKAIAQAKALAADKGAANAVLLDAIKELSELAKKAYALDPAYADKINAYAQELVKQMAAIAG
B36: design_618_d4ffd631-0ea2-432e-ba0f-bd3d6297b2a0_687_dldesign_0_cycle1_af2pred (protein)
chain: AAAQQLAVQSATAFARQAIAAAQAALELAKADPSAKEEIERLLNQARASLQNALLVGQSSPEAAAIAQEAQATVEKLAAETAKAAAA
B37: design_618_d4ffd631-0ea2-432e-ba0f-bd3d6297b2a0_2296_dldesign_0_cycle1_af2pred (protein)
chain: DKYATEAKKYAEEAEKLAKEAKKEAKKVGEAAKELAKQAEAAAKTAKIAAEGAEAATDPAARALALKVAEQAYKQAKKLLKEIKKL
B38: design_618_d4ffd631-0ea2-432e-ba0f-bd3d6297b2a0_2461_dldesign_0_cycle1_af2pred (protein)
chain: STAFFQEATKLIEEAGEVANRVPEVAPLANKAITAASKAMLAAAQGNEAAAKAYFDEAKKLLEEAKKKAKELLE

What follows are binders tested against CD276, Q5ZPR3.
Sequence of CD276, Q5ZPR3 (Q5ZPR3 whole entry): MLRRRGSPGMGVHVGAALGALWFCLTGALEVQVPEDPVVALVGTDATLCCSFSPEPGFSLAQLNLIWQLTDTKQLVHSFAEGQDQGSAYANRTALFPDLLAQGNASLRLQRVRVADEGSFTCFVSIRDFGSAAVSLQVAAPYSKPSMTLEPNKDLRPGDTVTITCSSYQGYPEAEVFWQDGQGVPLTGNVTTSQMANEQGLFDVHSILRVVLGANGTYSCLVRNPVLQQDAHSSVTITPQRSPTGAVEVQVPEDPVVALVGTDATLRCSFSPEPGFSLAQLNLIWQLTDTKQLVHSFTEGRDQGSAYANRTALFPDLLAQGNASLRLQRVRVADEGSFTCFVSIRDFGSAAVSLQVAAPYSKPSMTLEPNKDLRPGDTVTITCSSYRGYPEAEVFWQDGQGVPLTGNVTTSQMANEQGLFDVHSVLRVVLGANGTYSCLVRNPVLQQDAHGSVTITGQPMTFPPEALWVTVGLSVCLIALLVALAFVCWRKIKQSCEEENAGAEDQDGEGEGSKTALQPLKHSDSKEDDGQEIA

Binding in a display sort, inactive:
B1 not found
B2 not found
B3 not found
B4 not found
B5 not found
B6 not found
B7 not found
B8 not found
B9 not found
B10 not found
B11 not found
B12 not found
B13 not found
B14 not found
B15 not found
B16 not found
B17 not found
B18 not found
B19 not found
B20 not found
B21 not found
B22 not found
B23 not found
B24 not found
B25 not found
B26 not found
B27 not found
B28 not found
B29 not found
B30 not found
B31 not found
B32 not found
B33 not found
B34 not found
B35 not found
B36 not found
B37 not found
B38 not found
